{"source": "PubChem BioAssay (NCI)", "note": "About 83,000 compounds went through this panel and 20% of them were active in at least one assay; those are over-represented in the sample as a whole.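 Results are percent growth after 48 hours of single-concentration exposure. 100 means growth as in untreated cells, lower positive values show inhibition; negative values down to -100 show cell death.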 Calls of active or inactive are those of the source."}
{"test_system": "HT29 colon", "assay": "NCI-60 one-dose screen, 48 h (100 = growth as untreated, 0 = no growth, -100 = all killed)", "details": "10 µM unless noted", "experimental": "Growth inhibition of the HT29 human tumor cell line is measured as a screen for anti-cancer activity. Cells are grown in 96 well plates and exposed to the test compound for 48 hours. Compounds are tested at a single concentration, which is 10^-5 M for most compounds. The reported endpoint is percent growth (GI% or GIPRCNT), where numbers from 0 - 100% represent growth inhibition, and numbers from -100% - 0 represent cell death. For example, a value of 40 represents 60% growth inhibition. A value of 0 means no net growth occurred over the course of the experiment. A value of -40 indicates 40% of cells at the beginning of the experiment died by the end of the experiment. A value of -100 means all cells are dead at the end of the experiment.\nNCI-60 Human Tumor Cell Lines Screen was performed using the standard one-dose NCI protocol, which is described in more detail at https://dtp.cancer.gov/discovery_development/nci-60/default.htm.\nCompounds with GIPRCNT values below 10 were considered active. Activity score was based on GIPRCNT using the following formula: […]\nScore is 0 for GIPRCNT values of 100 or above, 50 for GIPRCNT values of 0, and 100 for GIPRCNT values of -100."}
{"molecule": "CCOC(=O)c1ccc2c(c1)nc(-c1ccc(Cl)cc1)n2-c1cc(C(C)(C)C)[nH]n1", "growth": "18.5% (inactive)"}
{"molecule": "Clc1nnc2c3ccccc3ccn12", "growth": "113% (inactive)"}
{"molecule": "CC(C)N(C(=S)SSC(=S)N(C(C)C)C(C)C)C(C)C", "growth": "88.1% (inactive)"}
{"molecule": "O=P(O)(O)C(O)(Cc1cccnc1)P(=O)(O)O", "growth": "106% (inactive)"}
{"molecule": "c1ccc2c(N=NSc3ncnc4nc[nH]c34)c3ccccc3nc2c1", "growth": "0.967% (active)"}
{"molecule": "COc1ccc(C(=O)OC2C(OC3C(O)COC(O[C@H]4C[C@H]5[C@@H]6CC=C7C[C@@H](O)CC[C@]7(C)[C@H]6CC[C@]5(C)[C@H]4[C@H](C)C(=O)CCC(C)C)C3OC(C)=O)OCC(O)C2O)cc1", "note": "(stereo not given in full)", "growth": "0.168% (active)"}
{"molecule": "O=C(CCl)Nc1ccc2c(c1)C(=O)c1ccccc1C2=O", "growth": "-63.6% (active)"}
{"molecule": "CCCCCCCCCCCC1=NC(C)(C)CN1CCO", "growth": "-25.2% (active)"}
{"molecule": "COc1cc2ncnc(Nc3ccc(S(=O)(=O)Nc4cc(C)on4)cc3)c2cc1OCCCN1CCN(c2ccc([N+](=O)[O-])cc2)CC1", "growth": "107% (inactive)"}
{"molecule": "O=C(N/N=C/c1ccc([N+](=O)[O-])cc1)c1ccccc1Nc1ccnc(C(F)(F)F)c1", "growth": "101% (inactive)"}
{"molecule": "COc1cccc(NC(=O)OC(C)C)c1", "growth": "105% (inactive)"}
{"molecule": "O=C(Nc1ccncc1)C(=O)c1cn(S(=O)(=O)c2cccc(Cl)c2F)c2ccccc12", "growth": "50% (inactive)"}
{"molecule": "C=CCN1C(=O)/C(=c2\\sc3n(c2=O)C2C(NN=3)N(CC)C(=O)N2CC)c2ccccc21", "note": "(stereo not given)", "growth": "6.59% (active)"}
{"molecule": "CN1C(=O)C(C2=NNC(c3ccccc3C(=O)O)C2)C(=O)N(C)C1=O", "note": "(stereo not given)", "growth": "98.5% (inactive)"}
{"molecule": "COc1ccc2[nH]cc(C3(c4c[nH]c5ccc(OC)cc45)C(=O)Nc4ccc(Cl)cc43)c2c1", "growth": "44.9% (inactive)"}
{"molecule": "O=C1c2cccc3cccc(c23)C(=O)N1CCCCCCCCCCN1C(=O)c2cccc3cccc(c23)C1=O", "growth": "106% (inactive)"}
{"molecule": "COc1ccc(C(=O)O)cc1.[Ag]", "growth": "103% (inactive)"}
{"molecule": "COc1cc(C2CC(c3ccc(C)cc3)=NN2C=O)ccc1Oc1nc2c(c(=O)n(C)c(=O)n2C)n1C", "note": "(stereo not given)", "growth": "72.6% (inactive)"}
{"molecule": "COc1ccc(-c2conc2-n2nc(-c3ccccc3)nc2-c2ccccc2)cc1", "growth": "102% (inactive)"}
{"molecule": "O=c1c2cc(Cl)ccc2oc2ccc(OCCCCCN3CCCCC3)cc12", "growth": "-27.9% (active)"}
{"molecule": "CC(C)CCSc1nc(Nc2ccccc2)c(C#N)c(-c2ccc(F)cc2)n1", "growth": "49.9% (inactive)"}
{"molecule": "COc1cccc(-c2cc(-c3cccs3)c(C#N)c(=O)[nH]2)c1", "growth": "116% (inactive)"}
{"molecule": "CS(=O)(=O)c1ccc(C(=O)Nc2ccc(Cl)c(-c3ccccn3)c2)c(Cl)c1", "growth": "-7.2% (active)"}
{"molecule": "COc1cccc(N2CCN(c3ncnc4cc[nH]c34)CC2)c1", "growth": "73.2% (inactive)"}
{"molecule": "CC(=O)O[C@@H]1CC2C(C)(C)CCCC2(C)C2=C1C(=O)C(C(C)C)=CC2=O", "note": "(stereo not given in full)", "growth": "0.85% (active)"}
{"molecule": "Nc1nc(N)c2cc(NCc3ccc(Cl)c(Cl)c3)ccc2n1", "growth": "-76.3% (active)"}
{"molecule": "Cc1ccc(C)c2c1SC1=NNC(Oc3ccc(Cl)cc3)=C(C#N)C(=N)N12", "growth": "103% (inactive)"}
{"molecule": "CS(=O)(=O)c1ccc(Cl)c([N+](=O)[O-])c1", "growth": "94.7% (inactive)"}
{"molecule": "CCOC(=O)Cn1c(-c2nonc2NC(=O)c2ccccc2F)nc2ccccc21", "growth": "27.4% (inactive)"}
{"molecule": "COC(=O)[C@@H](Cc1c[nH]c2ccccc12)NC(=O)/C=C/c1ccccc1", "growth": "85.5% (inactive)"}
{"molecule": "CCSc1cnnc2ccccc12", "growth": "106% (inactive)"}
{"molecule": "CCN(CC)C(=O)O/N=C(/C)c1ccccc1", "growth": "102% (inactive)"}
{"molecule": "N=C(N)c1ccc(NCCNc2ccc(C(=N)N)cc2)cc1", "growth": "103% (inactive)"}
{"molecule": "CCOC(=O)C#Cc1c(C(=O)OCC)nnn1[C@@H]1O[C@H](COC(C)=O)[C@@H](OC(C)=O)[C@H]1OC(C)=O", "growth": "88.9% (inactive)"}
{"molecule": "COc1ccc2c(c1)sc1nc(-c3ccccc3)c(-c3cccc4ccccc34)n12", "growth": "1.35% (active)"}
{"molecule": "Cc1c(C(=O)Nc2ccccc2F)sc2c(=O)[nH]cnc12", "growth": "63.8% (inactive)"}
{"molecule": "O=c1nc(-c2ccccc2)c2cc(-c3ccc(N4CCOCC4)cc3)ccc2[nH]1", "growth": "84.5% (inactive)"}
{"molecule": "Cc1csc(N/N=C/c2ccncc2)n1", "growth": "87.4% (inactive)"}
{"molecule": "CCn1c(=O)c(C(=O)NCCCO)c(O)c2ccccc21", "growth": "109% (inactive)"}
{"molecule": "ClCc1c(Cl)c(Cl)c(Cl)c(CCl)c1Cl", "growth": "-78.4% (active)"}
